From PubChem BioAssay
TDP1 cell CPT: qHTS for Inhibitors of human tyrosyl-DNA phosphodiesterase 1 (TDP1): qHTS in cells in presence of CPT. chicken DT40 Tdp1-/-;hTDP1 cells + 20 nM CPT, ATP luminescence, 48 h. Potency, µM (top dose mostly 46.2 µM), usual class: inhibitors. 420,000 compounds, 12% hits. AID 686979, 2013; note: nearly all actives have a fitted effect of over 55% in size
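Chicken DT40 Tdp1-/- cells stably complemented with human TDP1 were seeded at 400 cells/well in medium containing 20 nM camptothecin, exposed to pin-transferred compounds, and grown at 37 °C for at least 48 hr. Viability was read as ATP luminescence.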
uPA generation: qHTS for Inhibitors of Cell Surface uPA Generation. cell surface uPA generation assay, qHTS. Potency, µM (series often up to 38.3 µM), most hits filed as inhibitors. 330,000 compounds, 0.31% hits. AID 540303, 2011; active = well fitted inhibition curve with a large enough effect; inconclusive = small, poorly fitted or top-dose-only effect; inactive = no such curve, though single readings can be large or run the other way; tested in mouse RAW 264.7 cells; note: nearly all actives have a fitted effect of over 55% in size
TDP1 cell noCPT: qHTS for Inhibitors of human tyrosyl-DNA phosphodiesterase 1 (TDP1): qHTS in cells in absence of CPT; DT40 Tdp1-/- hTDP1 cells, no CPT, ATP luminescence, 48 h; AID 686978, 2013; Potency, µM (series often up to 46.2 µM), most hits filed as inhibitors; 420,000 compounds, 15% hits; note: nearly all actives have a fitted effect of over 55% in size
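Chicken DT40 Tdp1-/- cells stably complemented with human TDP1 were seeded at 400 cells/well with DMSO in place of 20 nM camptothecin. After compound pinning, cells grew at least 48 hr at 37 °C; viability read by CellTiter-Glo luminescence.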
miR-21 reporter: qHTS Assay for Modulators of miRNAs and/orActivators of miR-21 | HeLa miR-21 FLuc reporter, luciferase, 48 h | Potency, µM (series often up to 38.3 µM), actives largely listed as activators | 340,000 tested, under 10 active | AID 2288, 2010;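 note: miR-21 action dims this reporter so a rising signal means less miR-21 action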
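Luminescence from a firefly luciferase reporter carrying a miR-21 binding site downstream, stably expressed under a CMV promoter in HeLa cells that make miR-21 endogenously, reports miRNA modulation after 48 h compound exposure up to approximately 40uM final.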
TDP1 block: qHTS Assay for Inhibitors of Tyrosyl-DNA Phosphodiesterase (TDP1); Potency, µM (series often up to 130 µM), actives largely listed as inhibitors; Tyrosyl-DNA phosphodiesterase 1 (Homo sapiens), Q9NUW8; 350,000 compounds, 0.28% hits; recombinant TDP1, AlphaScreen DNA substrate cleavage; note: nearly all actives have a fitted effect of over 40% in size
Target sequence (Q9NUW8 whole entry, looked up): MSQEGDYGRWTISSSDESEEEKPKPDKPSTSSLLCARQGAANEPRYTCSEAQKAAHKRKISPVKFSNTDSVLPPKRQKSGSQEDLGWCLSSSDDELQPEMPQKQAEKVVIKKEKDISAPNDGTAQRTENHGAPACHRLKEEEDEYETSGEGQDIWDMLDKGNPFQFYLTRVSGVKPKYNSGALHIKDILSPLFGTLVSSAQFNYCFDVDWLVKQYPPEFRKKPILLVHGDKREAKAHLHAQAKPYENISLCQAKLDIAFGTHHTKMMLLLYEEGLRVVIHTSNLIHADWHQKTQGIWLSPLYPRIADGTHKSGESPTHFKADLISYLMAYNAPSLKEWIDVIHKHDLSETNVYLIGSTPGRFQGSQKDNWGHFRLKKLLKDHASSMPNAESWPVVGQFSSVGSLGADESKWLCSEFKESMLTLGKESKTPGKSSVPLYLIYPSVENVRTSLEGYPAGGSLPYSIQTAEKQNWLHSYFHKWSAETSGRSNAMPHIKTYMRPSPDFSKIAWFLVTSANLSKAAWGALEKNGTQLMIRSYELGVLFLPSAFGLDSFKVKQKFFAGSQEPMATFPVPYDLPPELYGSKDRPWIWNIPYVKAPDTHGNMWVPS
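Here, a 5' biotin and 3' phosphotyrosine-FITC DNA oligonucleotide reports Tdp1 activity: intact substrate bridges AlphaScreen beads, while cleavage leaves a 3' phosphate and drops signal. All incubations at room temperature.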
Of the large screens only hits and unclear results are named; the others gave an inactive call. An excerpt weighted towards active compounds, which were near 16% of everything screened. Unless noted, calls come from the whole dose curve; as a rule, active = well fitted curve in the direction sought with a large enough effect; inconclusive = small, poorly fitted or top-dose-only effect, or another doubt; inactive = no such curve, though single readings can be large; an effect the other way counts as inactive or inconclusive.

C#CCCCO/N=C1/C[C@@H](O)[C@@H](O)[C@@H]2[C@@H]3C(=O)N(CCC(=O)OCC)C(=O)[C@H]3CC[C@@H]12	none (no result: TDP1 cell CPT, uPA generation, TDP1 cell noCPT, miR-21 reporter)
O=C(COC(=O)c1n[nH]c(=O)c2ccccc12)NCc1ccccc1	TDP1 cell CPT 12µM, uPA generation inconclusive, TDP1 cell noCPT 9.2µM (no result: miR-21 reporter)
Cc1cc(OC(C)C(=O)NCCc2c[nH]c3ccccc23)c2c(C)cc(=O)oc2c1 (centres undefined)	TDP1 cell CPT 16.4µM, TDP1 cell noCPT inconclusive (no result: TDP1 block)
CC(NC(=O)c1ccc2c(c1)N(Cc1ccc(Cl)cc1)C(=O)c1ccccc1S2=O)c1ccccc1 (centres undefined)	TDP1 cell CPT inconclusive (no result: uPA generation)
Cc1cc(C(=O)COC(=O)Cc2n[nH]c(=O)c3ccccc23)c(C)n1-c1cccc(C(F)(F)F)c1	TDP1 cell CPT inconclusive, TDP1 cell noCPT 16µM
Cc1c(NS(=O)(=O)c2ccc(Cl)c(C(=O)OC(C)C(=O)N3CCOCC3)c2)c(=O)n(-c2ccccc2)n1C (centres undefined)	none
Cc1ccc(S(=O)(=O)N(C)C)cc1NC(=O)COC(=O)CNC(=O)c1cccs1	none (no result: miR-21 reporter)
COc1ccc(NC(=O)c2cc(C)nc3c2c(C)nn3-c2cccc(Cl)c2C)c(OC)c1	none (no result: uPA generation)
CCc1ccccc1NC(=O)C(=O)NCC(c1cccnc1)N1CCc2ccccc21 (centres undefined)	TDP1 cell CPT inconclusive, TDP1 cell noCPT 21µM (no result: uPA generation)
O=C(NCC(c1cccnc1)N1CCN(c2ccc(F)cc2)CC1)c1ccco1 (centres undefined)	TDP1 cell CPT inconclusive, TDP1 cell noCPT 16.4µM (no result: TDP1 block)
CCOc1ccc(Nc2c3c(nc4nncn24)CCC3)cc1	TDP1 cell CPT inconclusive, TDP1 cell noCPT inconclusive (no result: uPA generation)
CS(=O)(=O)N1CCN(c2ccc(C(=O)NC34CC5CC(CC(C5)C3)C4)cc2[N+](=O)[O-])CC1	TDP1 cell CPT 15µM, TDP1 cell noCPT 9.2µM
CC1CCN(S(=O)(=O)c2ccc(NC(=O)CCN3C(=O)c4ccccc4C3=O)cc2)CC1	none (no result: uPA generation)
CC(C)c1ccc(S(=O)(=O)N2CCN(C(=O)C3CC3C)CC2)cc1 (centres undefined)	TDP1 cell noCPT inconclusive (no result: miR-21 reporter)
CCOC(=O)c1ccc2c(c1)N(Cc1cccc(C(F)(F)F)c1)C(=O)c1ccccc1S2(=O)=O	TDP1 cell CPT inconclusive, TDP1 cell noCPT 16µM (no result: uPA generation)
Cc1ccc(-n2[nH]c(C)c(C=Nc3ccc(S(=O)(=O)Nc4nccs4)cc3)c2=O)cc1C	TDP1 cell CPT 8.2µM, TDP1 cell noCPT 18µM
Cc1cccc(C(=O)N/N=C/c2ccccn2)c1	TDP1 cell CPT inconclusive, TDP1 cell noCPT 14.6µM
O=C(COc1cccc2c1CCNC2=O)Nc1cccc(C(F)(F)F)c1	TDP1 cell CPT 8.2µM, TDP1 cell noCPT 16µM (no result: miR-21 reporter)
O=[N+]([O-])c1cccc(-c2csc(N/N=C/c3cccc(O)c3)n2)c1	TDP1 cell CPT inconclusive, TDP1 cell noCPT 20.6µM
O=C(NCC1CCCO1)c1ccc2c(c1)N(Cc1ccccc1)C(=O)CS2 (centres undefined)	none
CCOC(=O)C1=C(C)N(C[C@@H]2CC[C@@H](Cc3ccc4cc(OC)ccc4c3)O2)C(=O)NC1c1ccccc1 (some centres undefined)	TDP1 cell CPT 21µM, uPA generation inconclusive, TDP1 cell noCPT inconclusive (no result: miR-21 reporter)
COc1cc(CCC(=O)Nc2cccc(C(F)(F)F)c2)cc(OC)c1OC	TDP1 cell CPT inconclusive, TDP1 cell noCPT 13µM
CCOc1ccc(NC(=O)c2cc3ccccc3cc2O)cc1	TDP1 cell CPT inconclusive, uPA generation inconclusive, TDP1 cell noCPT inconclusive (no result: TDP1 block)
CN(c1ccccc1)S(=O)(=O)c1ccc(C(=O)NNC(=O)c2ccccc2)cc1	none (no result: miR-21 reporter)
COc1ccc(CCNCC(=O)Nc2ccc(C)c(S(=O)(=O)N(C)C)c2)cc1OC	TDP1 cell CPT inconclusive, TDP1 block 79µM
COc1ccc(Cl)cc1NC(=O)Cn1ncc2c3ccccc3n(Cc3ccccc3)c2c1=O	TDP1 cell CPT inconclusive, TDP1 cell noCPT 15µM (no result: uPA generation)
CC(C)C1S/C(=N/N=C/c2cccs2)NC1=O (centres undefined)	none
CC(c1ccco1)N(C(=O)C12CC3CC(CC(C)(C3)C1)C2)c1ccccn1 (centres undefined)	TDP1 cell CPT 16µM, TDP1 cell noCPT 21µM
COCCN1C(=O)c2oc3ccccc3c(=O)c2C1c1cccc(O)c1 (centres undefined)	none
CCOc1ccc(-n2c(SCc3cc(=O)oc4cc(C)ccc34)nnc2-c2cccnc2)cc1	TDP1 cell CPT inconclusive, TDP1 cell noCPT inconclusive
Cc1cccc(C)c1NC(=O)C(=O)NCC(c1ccc2c(c1)OCO2)N1CCN(C)CC1 (centres undefined)	none (no result: uPA generation)
Cc1ccc(-n2ncc3c2CC(C)(C)CC3NC(=O)CCc2cccnc2)cc1 (centres undefined)	TDP1 cell CPT 23µM, TDP1 cell noCPT 16µM
O=C(N/N=C/c1ccccn1)c1ccc([N+](=O)[O-])cc1	none
